Test results published in PubChem BioAssay AID2685 (National Center for Advancing Translational Sciences (NCATS), 2010).
Hit rate of the full screen: of about 320,000 compounds, about 2,100 (0.66%) were called active. Another 53% or so got no clear call; they are omitted. Calls come from the whole dose curve; as a rule, active = well fitted inhibition curve with a large enough effect in the signal ratio, with a control signal flat (not every such curve was filed as active); inconclusive = small, poorly fitted or top-dose-only effect, or effect the other way, or a change in a side signal; inactive = flat fitted curve, though single readings scatter; the % refers to the signal ratio. For the sample, actives were picked, then their nearest neighbours and some compounds at random.

test: qHTS Assay for Lipid Storage Modulators in Drosophila S3 Cells; conditions: BODIPY lipid droplet fluorescence, 18-24 h, cells fed with added oleic acid; cell number change: measured here: cell count max response; series mostly up to 46.1 µM;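 for cell number change: cells counted by Cell Tracker Red CMTPX staining in the red channel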; for lipid storage change, negative = inhibition: % is set by controls: 0 for no effect and ±100 for the full control effect
Procedure, shortened: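 Drosophila S3 cells got compounds at several concentrations plus oleic acid (400 uM solution). Laser-scanning cytometry with 488 nm excitation read lipid droplets at 500-530 nm and cells at 575-640 nm. Percent activity was relative to 20 uM Triacsin C.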
Potency is the fitted concentration of half-maximal effect.

Structure (SMILES) | Potency | cell number change | lipid storage change, negative = inhibition
C=CCN1C(=O)/C(=C\c2ccc(Cl)cc2)N=C1SCC(=O)NC1CCCCC1 | inactive | 1.87% | 
CC(=O)c1ccc(N2CCN(C(=O)Nc3ccc(F)cc3F)CC2)cc1 | inactive | 18.2% | 
CC(=O)N1CCN(S(=O)(=O)c2cccc(C(=O)OCN3C(=O)c4ccccc4C3=O)c2)CC1 | inactive | 22.4% | 
Cc1c(C(=O)O)oc2ccc(S(=O)(=O)N3CC(C)CC(C)C3)cc12 (stereo not given) | inactive | 24.2% | 
COc1ccc(C(c2nnnn2C(C)(C)C)N2CCN(C(=O)c3ccco3)CC2)cc1 (stereo not given) | inactive | 15.4% | 
COc1ccc(-n2ncc(C(C)NS(=O)(=O)c3ccc(C(C)=O)cc3)c2C)cc1 (stereo not given) | inactive | -7.79% | 
CCOC(=O)Cn1c(=N)n(Cc2ccccc2F)c2ccccc21 | 18.4 µM (active) | -1.47% | 
O=C(Nc1ccccn1)c1onc2c1CCCC2 | inactive |  | 
CN1CCN(C2CCN(Cc3ccc(O)c4ncccc34)CC2)CC1 | inactive | 8.98% | 
O=C(CNc1cccc(S(=O)(=O)N2CCCC2)c1)Nc1cccc(Br)c1 | inactive | 14.3% | 
COc1cn(-c2ccccc2)nc1C(=O)NCc1ccccc1 | inactive | 10.4% | 
Cc1cc(C)c2nc(-c3ccncc3)cc(C(=O)N3CCN(Cc4ccccc4Cl)CC3)c2c1 | inactive | -25.7% | 
CN(c1ccc(C(=O)N2CCN(c3ccc(F)cc3)CC2)cc1)S(C)(=O)=O | inactive |  | 
CCCCCCCCNC(=O)c1cccnc1SCC(=O)Nc1ccc(OC)cc1OC | 20.6 µM (active) | -25.3% | 
COc1cc(C(=O)NC2CCCc3c2cnn3-c2ccccc2F)cc(OC)c1OC (stereo not given) | 16.4 µM (active) | 22.4% | 
O=C(CS(=O)(=O)c1ccccc1)N1CCCCC1 | inactive | 17.3% | 
CCc1cc2c(COC(=O)c3cc(S(=O)(=O)N4CCOCC4)ccc3F)cc(=O)oc2cc1O | 18.4 µM (active) | -14.4% | 
O=C1CN(C(=O)/C=C/c2cc(Br)ccc2F)CCN1 | inactive | 13.8% | 
O=C(CCN1C(=O)S/C(=C\c2ccccc2)C1=O)NC1CCS(=O)(=O)C1 (stereo not given) | inactive | -15.9% | 
NC(=O)NCCCC(=O)O | inactive | -16.4% | 
Cc1cccc(C(=O)Nc2sc3c(c2C#N)CCCCC3)c1 | inactive | -20.2% | 
O=C(NCCN=C1NS(=O)(=O)c2ccccc21)c1ccncc1 | inactive | -9.37% | 
O=C1C(Cl)=C(Nc2ccccc2)C(=O)c2ccccc21 | inactive | -30.2% | 

Structure (SMILES) | Potency | cell number change | lipid storage change, negative = inhibition
CN1/C(=C\C=N\NC(=O)c2ccc(O)cc2)C(C)(C)c2ccccc21 | 2.31 µM (active) | -19.2% | 
CCNC(=O)NC(=O)C(C)OC(=O)CCCc1nc2ccccc2s1 (stereo not given) | inactive | 2.05% | 
Cc1nn(Cc2ccc(Cl)cc2)c(C)c1NC(=O)C1CC=CCC1C(=O)O (stereo not given) | inactive | 2.56% | 
O=C1NCCN1C(=O)C12CC3CC(CC(C3)C1)C2 | inactive | -1.76% | 
O=C(Cn1nnc2ccccc21)OCC(=O)c1ccccc1 | inactive | -10.5% | 
CC(=O)NCCc1nc2ccccc2n1Cc1ccccc1 | inactive | 18.1% | 
O=C(COC(=O)CNC(=O)c1ccco1)Nc1ccc(Cl)cn1 | inactive |  | 
O=C(c1ccccc1)c1ccc(COC(=O)c2cnccn2)cc1 | inactive |  | 
CCOC(=O)CSc1ccc(S(=O)(=O)N(CC)CC)cc1[N+](=O)[O-] | inactive | 15.5% | 
CCCCCCN1C2=NCCCN2c2ccccc21 | inactive | -6.55% | 
CCOc1ccc(OCc2ccc(C(=O)Nc3ccc(Cl)cn3)o2)cc1 | inactive | 16.1% | 
CC(C)CCNC(=O)CN(CC1CCCO1)C(=O)CCC(=O)Nc1nccs1 (stereo not given) | inactive | 9.95% | 
CCC1C(=O)N=C(SCC(=O)Nc2ccccc2)NC1=O (stereo not given) | inactive | 7.84% | 
Fc1ccc(-n2c(CN3CCCCC3)n[nH]c2=S)cc1 | 1.64 µM (active) | -100% | 
O=C(Nc1cccc(-c2cccc(Cl)c2)c1)C1CCN(CC2CCOC2)CC1 (stereo not given) | inactive | 26.5% | 
COc1ccccc1CNc1cncnc1 | inactive | 7.04% | 
COc1cccc(NC(=O)COC(=O)CCn2c(C)csc2=O)c1 | inactive | -50% | 
COc1ccc(C(NC(=O)C(C)(C)C)NC(=O)C(C)(C)C)cc1 | inactive | -2.15% | 
O=C(Nc1cccc(O)c1)c1ccc(NC(=O)C2CCCO2)cc1 (stereo not given) | inactive | -1.32% | 
Cc1nnnn1/C(=C\c1ccccc1)C(=O)OCC(=O)N1CC2(C)CC1CC(C)(C)C2 (stereo not given) | 1.84 µM (active) | -4.4% | 
Cc1ccccc1C(=O)NC1CCN(C(=O)Nc2ccc(F)cc2)CC1 | inactive | 8.56% | 
Cc1ccc2c(c1)N(CC(=O)NCCC1=CCCCC1)C(=O)c1cccnc1O2 | inactive | 12.4% | 
Cc1cc(NC(=O)CSc2nc(C(C)(C)C)nc3ccccc23)no1 | inactive | -18% | 

Structure (SMILES) | Potency | cell number change | lipid storage change, negative = inhibition
Cc1ccc(S(=O)(=O)Nc2cccc(-c3ccc4nncn4n3)c2)cc1 |  |  | -0.542% [at 0.0737 µM] (inactive)
CCC(Sc1nc2ccccc2o1)C(=O)O (stereo not given) | inactive | 11.5% | 
O=C1/C(=N\S(=O)(=O)c2cccs2)C([n+]2ccccc2)=C([O-])c2ccccc21 | 20.6 µM (active) | -19.9% | 
CCOC(=O)C(O)(CC(=O)Nc1cc(F)ccc1C)C(F)(F)F (stereo not given) | inactive | 6.77% | 
CCC(C)[C@H](NC(=O)NCc1ccc(Cl)cc1)C(=O)O (stereo not given in full) | inactive | 4.5% | 
O=C(CCNS(=O)(=O)c1ccccc1C(F)(F)F)N1CCN(C(c2ccccc2)c2ccccc2)CC1 | inactive | 9.11% | 
COc1ccc(CCNC(=O)C2CC=CCC2C(=O)O)cc1 (stereo not given) | inactive | 23.9% | 
COc1ccc(NC(=O)CSCc2cc(=O)n3c(C)csc3n2)cc1 | inactive | 4.18% | 
Cc1c(NC(=O)C2(c3ccccc3)CCOCC2)c(=O)n(-c2ccccc2)n1C | inactive | -18.3% | 
Cc1cccc(NC(=O)N2CCCC(CNC(=O)c3ccccc3Cl)C2)c1C (stereo not given) | 20.6 µM (active) | -15% | 
CC(C)(C)Cc1nnc(NS(=O)(=O)c2ccc(F)cc2)s1 | 0.0517 µM (active) | -2.36% | 
Cc1ccc(Cn2c(=N)c(C(=O)NCCN3CCOCC3)cc3c(=O)n4ccccc4nc32)cc1 | inactive | 21.5% | 
Cc1n[nH]c(C)c1S(=O)(=O)N1CCc2ccccc2C1 | inactive | 24.8% | 
Cc1cc(C)c(NC(=O)CN2C(=O)CC(C)S(=O)(=O)c3ccccc32)c(C)c1 (stereo not given) | inactive | 13.7% | 
Cc1ccc(C(=O)NC2CCS(=O)(=O)C2)cc1S(=O)(=O)N1CCOCC1 (stereo not given) | inactive | 10.2% | 
c1ccc2c(c1)CCc1c(-c3ccncc3)n[nH]c1-2 | 18.4 µM (active) | 7.47% | 
Fc1ccc(CN2CCN(C(c3ccccc3)c3ccccc3)CC2)cc1 | 16.4 µM (active) | -21.3% | 
CCC(C(=O)Nc1ccc2c(c1)OCCO2)n1c(=O)[nH]c2ccccc2c1=O (stereo not given) | inactive | -11.6% | 
COc1ccc(NC(=O)c2ccc3c(=O)n(CC4CCCO4)c(=S)[nH]c3c2)c(OC)c1 (stereo not given) | inactive | 0.833% | 
COc1ccc(NC(=O)C2C3C=CC4(O3)C2C(=O)N(CCCN2CCCCC2)C4C(=O)NC2CCCC(C)C2C)cc1 (stereo not given) | inactive | 20.6% | 
COc1cccc(NC(=O)COc2ccc(C(=S)N3CCN(C)CC3)cc2OC)c1 | 8.2 µM (active) |  | 
O=[N+]([O-])c1cc(S(=O)(=O)N2CCCCCC2)ccc1F | 14.6 µM (active) | -27.8% | 
COc1ccc(NC(=O)CN(c2ccc([N+](=O)[O-])cc2)S(=O)(=O)c2ccccc2)c(OC)c1 | inactive | -1.88% | 

Structure (SMILES) | Potency | cell number change | lipid storage change, negative = inhibition
COc1ccc(/C=N/NC(=O)c2cccc(Br)c2)cc1CSc1ccccn1 | inactive | 25.3% | 
CSc1cccc(CNC(=O)CC2C(=O)NCCN2CC(C)(C)C)c1 (stereo not given) | inactive | 22% | 
N/C(CCN1CCOCC1)=N/O | inactive | -8.53% | 
Cc1ccnc(NC(=O)CCC(=O)N(CC(=O)NCc2ccccc2)Cc2ccccc2)c1 | inactive | 14.2% | 
CCN1CCc2nc(NC(=O)C(c3ccccc3)c3ccccc3)sc2C1 | 20.6 µM (active) | -8.16% | 
CC(=O)Nc1ccc(S(=O)(=O)NC2=C(N3CCN(c4ccc(F)cc4)CC3)C(=O)c3ccccc3C2=O)cc1 | inactive | 3.49% | 
CC1=CC(C)(C)NC(=S)N1C(C)c1ccccc1 (stereo not given) | inactive | 20.7% | 
Cc1cc(C(=O)N(C)Cc2c(F)cccc2Cl)c2ccccc2n1 | 5.17 µM (active) | -7.26% | 
C=CCn1c(=O)c2c(nc(-n3nc(C)cc3C)n2C)n(C)c1=O | inactive |  | 
CCOc1ccccc1Oc1nc(-c2ccccc2O)nc2ccccc12 | inactive | 16.3% | 
COc1ccc(C)cc1NC(=O)CCCN1C(=S)NC(C)(C)CC1C (stereo not given) | inactive | -1.97% | 
COCC(=O)Nc1ccc(Br)c(C)c1 |  | 9.41% | 14.1% [at 9.22 µM] (inactive)
CC1(C)C([N+](=O)[O-])C(c2ccc(F)cc2)NC(c2ccc(F)cc2)C1[N+](=O)[O-] (stereo not given) | inactive | 2.48% | 
CCN(CC)c1ccc(/C=N/N2CC(=O)NC2=S)cc1 | 0.291 µM (active) | -17.5% | 
O=C(NCCc1ccccc1)/C(=C\c1ccc([N+](=O)[O-])cc1)NC(=O)c1ccco1 | inactive |  | 
CC(C)C(=O)N1CCN(c2ccccc2NC(=O)COc2ccccc2)CC1 | inactive | -6.41% | 
CC1CCN(CCNC(=S)Nc2ccc(Cl)cc2)CC1 | inactive | 5.06% | 
CCOC(=O)C(NC(C)=O)(Nc1ccc(F)cc1)C(F)(F)F (stereo not given) | inactive | -0.408% | 
Nn1c(SCC(=O)Nc2ccccc2)nnc1-c1cccnc1 | inactive |  | 
CC1CCN(C(=O)c2ccc3c(c2)NC(=O)/C(=C/c2ccccc2)S3)CC1 | inactive | 3.29% | 
Cc1ccc(SCC(=O)OCC(=O)NC(C)c2ccc(Br)cc2)cc1 (stereo not given) | inactive | -2.31% | 
COc1ccc(S(=O)(=O)N(C)c2ccc(C(=O)N3CCC(C(N)=O)CC3)cc2)cc1 | inactive | -14.8% | 
COc1cc(C(=O)NCc2nnc(SCC(=O)N3CCCCC3)o2)cc(OC)c1OC | 18.4 µM (active) | 4.42% | 
